Records with an inconclusive call do not appear. Unmarked numbers belong to inactive results. Activity calls are given as the source filed them. Calls come from the whole dose curve; as a rule, active = well fitted inhibition curve with a large enough effect; inconclusive = small, poorly fitted or top-dose-only effect; inactive = flat fitted curve, though single readings scatter.

A short description of test [1]: qHTS profiling for inhibitors of Plasmodium falciparum proliferation (AID 504749).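 For activity, negative = inhibition: 0% = DMSO vehicle and full inhibition = artemisinin control.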 Note: nearly all actives have a fitted effect of over 60% in size. To be noted: P. falciparum in erythrocytes, SYBR Green DNA, 72 h. In a few lines:
(§1)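 Fluorescence of SYBR Green-bound parasite DNA, read at 485/535 nm, served as the growth measure. Infected erythrocytes were cultured with compound 72 h; artemisinin (0.29 uM) and DMSO wells defined the normalization range.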
(In general: qHTS replaces the single test concentration by a dilution series.)

The test system of the next test is 3D7. The test is described as above. To be noted: P. falciparum in erythrocytes, SYBR Green DNA, 72 h; series mostly up to 28.7 µM. The method in brief:
as §1

The test system of the next test is 7G8. The description is as above. The conditions noted are these: P. falciparum in erythrocytes, SYBR Green DNA, 72 h; series mostly up to 28.7 µM. The method in brief: as §1
The test system of another test is AA1029. The description is as above. To be noted: P. falciparum in erythrocytes, SYBR Green DNA, 72 h; series mostly up to 28.7 µM. In a few lines: as §1
For another test, the system named is AS120. The test is described as above. To be noted: P. falciparum in erythrocytes, SYBR Green DNA, 72 h; series mostly up to 28.7 µM. The method in brief:
as §1

Setting [2] is: at 28.7 µM (top of the series), parasite line A.
Setting [3] is: at 28.7 µM (top of the series), parasite line B.
Setting [4] is: at 12.8 µM (top of the series), parasite line A.
[5] abbreviates: at 12.8 µM (top of the series), parasite line B.
Potency is the fitted concentration of half-maximal effect.

`CN(C)C(=O)Nc1ccc(Cl)c(Cl)c1`: the activity, negative = inhibition in test [1] (setting [2]) is -1.54%; in test [1] (setting [3]), -6.86%.

As for `OCc1ccccn1`, the activity, negative = inhibition is 7.68% in test [1] (setting [2]) and 8.75% in test [1] (setting [3]). The Potency entry in the test with 3D7, with 7G8, in the test on AA1029 and in the test on AS120 was “inactive” throughout.

For the compound `NS(=O)(=O)c1cc(C(=O)O)cc(N2CCCC2)c1Oc1ccccc1`, the activity, negative = inhibition in test [1] (setting [4]) was 5.58%; in test [1] (setting [5]), 15.6%. Besides, the Potency result with 3D7, in the test with 7G8, in the test with AA1029 and with AS120 was “inactive” throughout.

Take `CCOC(=O)c1c(N)sc2c1CCN(Cc1ccccc1)C2`: the Potency in test [1] (parasite line A) was 10 µM (active); in test [1] (parasite line B) it was 5.01 µM (active); in the test with 3D7, 11.2 µM (active); in the test with 7G8, 6.31 µM (active); in the test on AA1029 it was 5.01 µM (active); in the test on AS120, 8.91 µM (active).

As to `Nc1ccc(C(=O)NCC(=O)O)cc1`, the activity, negative = inhibition in test [1] (setting [4]) was 7.06%; in test [1] (setting [5]), 8.58%. Further, the Potency result with 3D7, in the test with 7G8, with AA1029 and with AS120 was “inactive” each time.

As to `CCOc1ccccc1OCCN[C@H](C)Cc1ccc(OC)c(S(N)(=O)=O)c1`, the activity, negative = inhibition was 7.23% in test [1] (setting [2]) and 1.02% in test [1] (setting [3]). The Potency result in the test on 3D7, with 7G8, with AA1029 and in the test on AS120 was “inactive” each time.

With `COc1cc(O)c(C(=O)c2ccccc2)cc1S(=O)(=O)O`, the activity, negative = inhibition was -0.769% in test [1] (setting [2]) and 4.93% in test [1] (setting [3]). Further, the Potency result in the test on 3D7, with AA1029 and in the test with AS120 was “inactive” in each case. Besides, the Potency in the test on 7G8 is 11.2 µM (active).

For the compound `O=C(O)C1(C(=O)O)CCC1.[NH2-].[NH2-].[Pt+2]`, the figures for the activity, negative = inhibition in test [1] (setting [2]) and in test [1] (setting [3]) were -5.41% and -0.756%, respectively. Besides, the Potency entry with 3D7, in the test on AA1029 and in the test with AS120 was “inactive” in each case. In addition, in the test with 7G8, the Potency was 14.1 µM (active).

For the compound `COc1cc(C(=S)N2CCOCC2)ccc1O`, the activity, negative = inhibition was 1.83% in test [1] (setting [2]) and -2.75% in test [1] (setting [3]). The Potency result with 3D7, in the test on 7G8, in the test with AA1029 and in the test with AS120 was “inactive” each time.

As for `CCCCCCCCCCCCCCCCO`, the activity, negative = inhibition was 1.6% in test [1] (setting [2]) and 8.58% in test [1] (setting [3]). Moreover, the Potency entry with 3D7, in the test on 7G8, with AA1029 and in the test on AS120 was “inactive” throughout.

In the case of `O=C(O)CCC(=O)Nc1ccc(S(=O)(=O)Nc2nccs2)cc1`, the activity, negative = inhibition was 14.2% in test [1] (setting [4]) and 11.7% in test [1] (setting [5]). For the same compound, the Potency result in the test with 3D7, in the test with 7G8, in the test on AA1029 and in the test with AS120 was “inactive” in each case.

For `c1ccc(-c2nc[nH]c2-c2ccccc2)cc1`, the activity, negative = inhibition in test [1] (setting [2]) is 7.29%; in test [1] (setting [3]) it was -4.58%. The Potency result in the test with 3D7, in the test with 7G8, in the test with AA1029 and with AS120 was “inactive” in each case.

For the origin of these results see PubChem BioAssay (NCATS).
